Values without a mark were called inactive. Calls come from the whole dose curve; as a rule, active = well fitted curve in the direction sought with a large enough effect; inactive = no such curve, though single readings can be large or run the other way.

In the assay the target is L-lactate dehydrogenase A chain (human) (UniProt V9HWB9). Description: Extended Characterization of HPGD Inhibitors: Counterscreen Against LDHA. The conditions noted are these: LDHA enzyme, diaphorase/resazurin coupled fluorescence; series mostly up to 57.1 µM; activity change, negative = inhibition: at the top concentration. From the text:
The central role of HPGD is to inactivate prostaglandins such as prostaglandin E2 (PGE2) or prostaglandin D2 (PGD2). These prostaglandins are involved in a number of processes, including inflammation, differentiation, and cellular signaling, which makes HPGD an important target for pharmacological intervention. A number of prostaglandins of particular biological interest have been identified as substrates of HPGD. […] Over-production of PGE2 has been reported to promote tumor-associated neovascularization, cell proliferation, and tumor growth. […] In order to further characterize the compounds, we ran them against an LDHA counterscreen. LDHA converts pyruvate to lactate while regenerating NAD+ from NADH. LDHA enzymatic activity is then coupled to the activity of diaphorase, which reversibly catalyzes the reaction of […] while simultaneously reducing resazurin to the fluorescent resorufin. This change in fluorescence signal (excitation 544 nm; emission, 590 nm) was monitored using the ViewLux CCD imager (Perkin Elmer). Data were normalized against no enzyme control wells and no compound control wells. NIH Chemical Genomics Center [NCGC] NIH Molecular Libraries Probe Centers Network [MLPCN] MLPCN Grant: MH084681 Assay Submitter (PI): Structural Genomics Consortium
3 uL of LDHA enzyme in assay buffer are added to plate before 23 nL of compound/control are pinned into the solution. After a 15 min incubation, 1 uL of NADH (60 uM final) and sodium pyruvate (160 uM final) are added, incubated at 8 min at RT before another 1 uL of Diaphorase / Resazurin is added. The plate is read on the ViewLux after a 10 min RT incubation
As for `Cc1cc(-c2nnc3n2CCCCC3)c(C)n1-c1cccc(C(F)(F)F)c1`, the “activity change, negative = inhibition” value is 4.3%.
Consider `Cc1cc(-c2nnc3n2CCCCC3)c(C)n1-c1ccc(Cl)c(Cl)c1`, for which the “activity change, negative = inhibition” value was 3.58%.
In the case of `O=C(c1ccc2c(c1)ncn2-c1cccc(Cl)c1)N1CCCCC1`, the “activity change, negative = inhibition” value was 6.78%.
For `O=C(c1ccc2c(c1)ncn2-c1cccc(C(F)(F)F)c1)N1CCCCC1`, the “activity change, negative = inhibition” value is 0.565%.
In the case of `Cc1cccc(-n2cnc3cc(C(=O)N4CCCC(C(F)(F)F)C4)ccc32)c1` (stereo not given) it was -12.2%; in that of `Cc1cc(-c2nnc3n2CCCCC3)c(C)n1-c1cccc(C#N)c1`, 8.07%.
The figure for `COc1ccc(-n2cnc3cc(C(=O)N4CCCCC4)ccc32)cc1` is -0.645%; for `Cc1ccc(-n2c(C)cc(-c3nnc4n3CCCCC4)c2C)cc1` it is 1.62%; for `Cc1cc(-c2nnc3n2CCCCC3)c(C)n1-c1cccc(Cl)c1` it is 9.93%.
Turning to `Cc1cccc(-n2cnc3cc(C(=O)N4CCCC(C)(C)C4)ccc32)c1`, the “activity change, negative = inhibition” value was 4.22%.
